# According to ChEMBL document CHEMBL3988442, “University of Dundee, Small-Polar-MMV Screening Library” (2021):
# Target: AMP-activated protein kinase, AMPK (Homo sapiens) (UniProt P54646+O43741+P54619+Q9UGJ0+Q9Y478+Q13131+Q9UGI9)
# Assay: AMP-dependent Kinase enzyme assay. An in vitro enzyme assay that detects ADP turnover that is directly proportional to AMPK activity. This uses naive AMPK that is activated during the assay with MK-8722
# Format: functional
# Design: scale not given: direction of the effect not stated beside the values
# Settings: 30 µM
row,SMILES,Percent Effect [%]
1,CC(CN1CCOCC1)n1cncc1-c1cnn(Cc2ccccc2)c1 (stereo not given),2.92
2,CCCS(=O)(=O)NCc1ncc(C)c(OC)c1C,6.9
3,CC(=O)N1CCCC1(C(=O)N1CCCC1)c1cnccn1 (stereo not given),-0.265
4,O=C1OCCN1Cc1nc(C2(c3ccc(F)cc3)CCOC2)no1 (stereo not given),8.23
5,CCc1nnc(CN2CC(n3cccn3)C2)o1,-3.56
6,CNc1cc2c(nn1)CCN(C(=O)c1ccc(-n3cccn3)nc1)C2,-15.7
7,CC(C)(C)c1n[nH]cc1CNC1CCC(OCC(F)(F)F)CC1 (stereo not given),3.73
8,COc1cc(CCC(=O)N2CCC(c3cc4ncc(C)nc4[nH]3)C2)on1 (stereo not given),-0.349
9,Cc1csc(C(=O)N2CCC(S(C)(=O)=O)CC2)c1,-2.86
10,Cc1cc(C)n2c(CNCCNc3ccccc3)cnc2n1,-15.1
11,CCc1ccsc1C(=O)NC(C#N)CC (stereo not given),2.87
12,Cc1nc(-c2ccnn2C)cc(C2CCCN(S(C)(=O)=O)C2)n1 (stereo not given),13.9
13,CC(C)Cc1noc(CN(C)C2CCCC2)n1,10.7
14,CN(C)c1ccc(C(=O)Nc2cnn(Cc3ccccn3)c2)cc1,-1.9
15,CN1CCN(CCOc2ccc(NC(=O)c3ccc[nH]3)cc2)CC1,6.53
16,COc1cccc2c1CCCCN2C(=O)c1oc(C)nc1C,5.74
17,Cc1nccn1[C@@H]1CC[C@@H](N(C)S(=O)(=O)c2ccccc2F)[C@H]1O,5.86
18,Cc1nnc(C(C)N2CCN(Cc3noc(C(C)(C)C)n3)CC2)o1 (stereo not given),-8.02
19,CCc1ccc2nc(-c3cnn(C)c3)cc(C(=O)N3CCCC3)c2c1,7.23
20,Cc1csc(C(=O)N2CC(S(=O)(=O)C3CCCCC3)C2)c1,-2.28

row,SMILES,Percent Effect [%]
1,COc1ccc(NC(=O)Cc2c(C)nn(C)c2C)cc1F,1.16
2,COc1ccccc1CNC(=O)C(C)N1CC(n2cc(C)cn2)C1 (stereo not given),3.01
3,Cc1noc(C)c1CCCNC(=O)Nc1cccc([S+](C)[O-])c1 (stereo not given),4.42
4,O=C(CNC(=O)c1ccccc1I)NCc1ccccc1F,4.78
5,Cc1cc(C2CCCN(CCc3ccc4c(c3)CCO4)C2)n[nH]1 (stereo not given),3.65
6,CCOc1ccc(C(=O)NC2CC2)cc1C,4.59
7,COc1ccccc1C(=O)N1CCN(C(=O)CCCc2cn[nH]c2)CC1,-2.48
8,CC(C)NC(=O)c1nc(Cn2c(C(F)F)nc3ccccc32)no1,12.9
9,CCn1cnnc1CNC(=O)N1CCOC(c2ccc(Cl)cc2)C1 (stereo not given),-4.37
10,Cc1cc(C2CCCN(Cc3cccnc3)C2)n[nH]1 (stereo not given),-0.765
11,CC(=O)N[C@H]1CCO[C@@H](c2cccc(NC(=O)C(C)(C)C)c2)C1,7.76
12,CCS(=O)(=O)NCc1nc(C)cc(N2CCOCC2)n1,0.985
13,CCc1nc(N)nc(NCCC(=O)N2CCCC2)c1C,4.47
14,CC(C)c1cc(C2CCN(C(=O)Cn3cnnn3)CC2)[nH]n1,12.8
15,COCCN1CC(=O)N2CC[C@@H](O)C[C@H]2C1=O,-8.25
16,N#Cc1cccnc1Nc1ccc(N2CCC(C(N)=O)CC2)cc1,19
17,CN1C[C@H](c2ccccc2)[C@H]2CN(C(=O)Cc3ccc(O)cc3)CC[C@H]21,4.46
18,CCNC(=O)NCc1ccc(-n2ccc(C(F)(F)F)n2)cc1,-2.79
19,Cc1ccccc1CC(=O)NCc1cnc(CC2CCN(C)CC2)cn1,4.22
20,Cn1ccnc1C1(O)CCN(C(=O)CCc2ccccc2)CC1,8.55
